Some of the results follow. The source made the active and inactive calls.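 How the source made its calls: active means activation above a set limit carried over from the earlier primary STAT1 screen (cut at about 140% in these data); inactive means the rest.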

A short description of the assay: potentiators of IFN-gamma STAT1 reporter activity – cell-based, HTS, luciferase reporter, confirmation (AID 1262).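 Further: simple ratio to median IFN-gamma plus DMSO wells so 0% means no light.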 Conditions: NIH 3T3 STAT1-luciferase reporter, IFN-gamma potentiation, luminescence; at 5.7 µM; hits give high values; 100% = IFN-gamma EC80 alone, no compound.
Consider `Cc1cccc(N=Nc2c(O)[nH]c3ccc(F)cc23)c1`, for which the activation (% of control) was 160% (active).

For the compound `O=C(NCCCn1ccnc1)c1cc(-c2ccccc2)on1`, the activation (% of control) is 173% (active). Next, `c1cnc(Nc2nc(-c3ccc4ccccc4c3)cs2)nc1`: 208% (active). Take `CCc1ccc(NC2Nc3cc(C)nn3S2)cc1` (stereo not given): the activation (% of control) is 206% (active). Next, `O=C(Nc1ccc(Cl)cn1)c1cnn2cccnc12`: 171% (active); `Cc1noc(C)c1/C=N/Nc1ccc2ccccc2n1`: 235% (active). Next, `CC(=O)Nc1cccc(-c2csc(Nc3cccc(C)n3)n2)c1`: 241% (active); `Nc1ncc(-c2cc3ccccc3oc2=O)s1`: 184% (active); `Cc1[nH]n(-c2ccccc2)c(=O)c1/C=N/NC(=O)c1ccoc1C`: 120% (inactive). For `COc1ccc2nc(NC(=O)c3ccc(Br)s3)sc2c1`, the activation (% of control) is 185% (active). Turning to `Clc1ccc(Nc2nc(-c3cccs3)cs2)nc1`, the activation (% of control) is 289% (active).

Take `O=C(c1cc(-c2cccs2)on1)N1CCCCC1`: the activation (% of control) was 184% (active).

As for `CC1CN/C(=C\C(=O)c2ccc(Br)cc2)C(=O)N1` (stereo not given), the activation (% of control) was 250% (active). Next, `CCNc1nc(-c2cc3ccccc3o2)cs1`: 131% (active); `Cc1ccc(NC(=O)Nc2ccc3oc(C)nc3c2)cc1`: 200% (active).

For the compound `CN(C)c1ccnc2sc(C(=O)c3ccccc3)c(N)c12`, the activation (% of control) was 188% (active). For `COc1ccc(/C=N/Nc2nc3ccccc3c(=O)[nH]2)cc1`, the activation (% of control) is 169% (active). On to `NC(=O)Cc1ccc2sc(-c3ccccc3)nc2c1`, for which the activation (% of control) was 203% (active). With `CC(=O)c1sc(NC(=O)c2ccc(C)cc2)nc1C`, the activation (% of control) is 185% (active). As to `CC(C)c1ccc(NC(=O)NC2CCCCC2)cc1`, the activation (% of control) is 191% (active).

For the origin of these results see PubChem BioAssay.
